The values that follow come from PubChem BioAssay AID485297 (National Center for Advancing Translational Sciences (NCATS), 2010).

Out of some 320,000 compounds screened, about 9,100 (2.8%) were called active. Entries that show only a call come without a potency. About 3% were inconclusive and are not listed. Calls come from the whole dose curve; as a rule, active = well fitted activation curve with a large enough effect; inconclusive = small, poorly fitted or top-dose-only effect; inactive = no such curve, though single readings can be large or run the other way. Many of the other results were omitted from the sample, so actives are more common in it than they were.
Potency is the fitted concentration of half-maximal effect.

This experiment can be described thus: qHTS Assay for Rab9 Promoter Activators. Note: nearly all actives have a fitted effect of over 60% in size. The following applies: Huh7 Rab9 promoter-luciferase reporter, luminescence, 24 h; series mostly up to 9.22 µM. An excerpt: NIH Chemical Genomics Center [NCGC] NIH Molecular Libraries Probe Production centers Network [MLPCN] MLPCN Grant: MH089537-01 Assay Submitter (PI): Yiannis A. Ioannou NCGC Assay Overview: Niemann Pick Type C (NPC) is a rare neurodegenerative lipidosis that is characterized by lipid storage in the endosomal/lysosomal system. Treatment modalities for this devastating disease are currently non-existent due to the severe obstacles associated with accessing the central nervous system with proteins or genes (Ioannou, 2000). We have developed a new paradigm, termed "Orphan Receptor Bypass Therapy" (ORByT), to address these disorders. This paradigm posits the existence of endogenous "suppressor" proteins whose expression can dramatically improve LSD pathogenesis. The goal is the identification/discovery of small chemical compounds that can modulate the expression of these proteins and provide a new treatment modality for these devastating disorders. One such protein whose overexpression reverses aspects of the NPC phenotype is Rab9. We have developed and optimized a cell based luciferase reporter assay in 1536 well format for the identification of up-regulators of the Rab9 promoter.
The Rab9 promoter is cloned in front of the luciferase reporter gene, therefore […] promoter activation results in luciferase expression. Frozen stock of the Rab9 promoter transfected Huh7 cells were obtained from the laboratory of Dr. Yiannis Ioannou (The Mount Sinai School of Medicine, New York, NY). Cells were propagated and maintained at NCGC in medium containing RPMI-1640 supplemented with 10% FBS, 2mM L-glutamine, and 50ug/ml penicillin/streptomycin. Cells were harvested in and plated for assays in OP-MEM I reduced-serum medium supplemented with 10% FBS. The Amplite luciferase reporter gene assay kit was purchased from ABD Bioquest and prepared/stored according to manufacturers recommendations. qHTS Assay Setup: 1.Dispensed 5ul of Huh7 cells stably expressing Rab9-luciferase at a density of 1500 cells per well 1536-well plates. 2.Incubate cells at 37C, 5% CO2, and 95% humidity for 2 hours. 3.Transferred 23nl per well of compound in DMSO solution. 4.Incubated at 37C, 5% CO2, and 95% humidity for 24 hours. 5.Dispensed 3ul per well of Amplite reagent(ABD Bioquest) per well. 6.Incubate at ambient for 10 minutes. 7.Read using the luminescence protocol on the ViewLux plate reader (Perkin Elmer).
A general note: In qHTS, concentration-response curves come from the screen itself.
In the case of `COc1ccc2cc(C(=O)O)n(CC(=O)c3ccccc3)c2c1`, the Potency result is “inactive”.

For the molecule `Nc1ccc(-c2nnc(-c3ccc(-c4ccccc4)cc3)o2)cc1`, the Potency is 2510 nM (active).

Turning to `O=C(Nc1nc(-c2ccc(-c3ccccc3)cc2)cs1)c1cnccn1`, the Potency entry is “inactive”.

As for `COc1ccc(C2Nc3ccccc3C(=O)N2c2ccc(Cl)cc2)cc1Cn1cc([N+](=O)[O-])cn1` (stereo not given), the Potency was 2000 nM (active).

Consider `CC/C(Cc1ccccc1)=N/NC(=O)CCn1nnc2ccccc21`, for which the Potency result is “inactive”.

As for `COc1ccc(C(=O)Nc2ccccc2C(=O)NCc2ccco2)cc1`, the Potency result is “inactive”.

On to `Cc1ccc(COC(=O)CN2C(=O)NC3(CCCC3)C2=O)cc1`, for which the Potency entry was “inactive”.

For the molecule `CCOC(=O)C1=C(COC(=O)[C@H](C)NS(=O)(=O)c2ccccc2F)NC(=O)NC1C` (stereo not given in full), the Potency entry is “inactive”.

Turning to `COC(=O)c1ccc(NCC(=O)c2ccccc2)cc1`, the Potency was 1780 nM (active).

As to `COc1cccc(C2=CC(=O)C[C@H](c3ccc(OC)c(OC)c3)C2)c1`, the Potency entry is “inactive”.

Take `Cc1cc(NC(=O)COn2nnc3ccccc32)no1`: the Potency entry was “inactive”.

As for `Cc1c(C(=O)NNC(=O)c2ccncc2)oc2ccccc12`, the Potency entry was “inactive”.

On to `Cc1ccc(C(=O)NNC(=O)c2cccs2)cc1`, for which the Potency was 2820 nM (active).

`Cc1cc(C)nc(N/N=C/c2c(C)oc3ccccc23)n1`: the Potency entry was “inactive”.

Consider `CS(=O)(=O)c1sc2nc(-c3ccccc3)cc(-c3ccccc3)c2c1N`, for which the Potency entry is “inactive”.

Take `COc1ccc(NC(=O)CC2COc3ccccc3O2)c(OC)c1` (stereo not given): the Potency result was “inactive”.

On to `COc1cccc(CNC(=O)COC(=O)CN2C(=O)NC3(CCCCC3C)C2=O)c1` (stereo not given), for which the Potency result is “inactive”.

For the molecule `O=C(CNC(=O)c1cc2c(s1)CCC2)Nc1ccccc1Br`, the Potency result was “inactive”.

As for `O=C(NCCSc1ncc(-c2ccccc2)[nH]1)c1ccco1`, the Potency result was “inactive”.

Consider `CCOc1ccc(S(=O)(=O)N2CCC(C(=O)NCC(=O)Nc3cccc(Cl)c3C)CC2)cc1`, for which the Potency entry was “inactive”.

For the molecule `Cn1c(=O)n(Cc2ccco2)c(=N)c2c3c(sc21)CCCC3`, the Potency result was “inactive”.

As to `CCN(CC(=O)Nc1ccc(OC)cc1)C(=O)c1ccc(Cl)c(S(=O)(=O)N2CCCC2)c1`, the Potency entry was “inactive”.

Turning to `O=C(Nc1cccc(Cl)c1)Nc1nnc(-c2ccccc2)o1`, the Potency result is “inactive”.

`Cc1cccc(NC(=O)Nc2cccc(Oc3c(F)c(F)c(F)c(F)c3F)c2)c1`: the Potency entry is “inactive”.

In the case of `Cc1cccc(C(=O)NCC(=O)OCC(=O)N(C)CC(=O)Nc2ccccc2Cl)c1`, the Potency entry is “inactive”.

As to `O=C(/C=C/c1ccccc1)Nc1nnc(SCC(=O)c2ccc3ccccc3c2)s1`, the Potency result was “inactive”.

With `Cc1c(O)c(C)c2c(c1O)C(=O)C[C@@H](c1ccccc1)O2`, the Potency result was “inactive”.

For the molecule `CCN(CC)C(=O)c1sc2nc(-c3ccccc3)ccc2c1N`, the Potency was 1780 nM (active).

For `O=C(NCCC1=CCCCC1)c1ccc(-n2cncn2)cc1`, the Potency was 3160 nM (active).

Consider `Brc1ccc(-c2csc(N/N=C/c3ccc4c(c3)OCO4)n2)cc1`, for which the Potency entry was “inactive”.
